# This is a sample that favours compounds with a hit; in the whole collection about 6% have one here.
# Sfp inh: qHTS Assay for Inhibitors of Bacillus subtilis Sfp phosphopantetheinyl transferase (PPTase). 4'-phosphopantetheinyl transferase ffp (Bacillus subtilis), Q9F4F7. Biochemical Sfp PPTase activity, qHTS. Potency, µM, inactives show largest response in the series, negative = inhibition, usual class: inhibitors. hit rate 3.5% among 310,000. AID 1490, 2009;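 also: the enzyme is Sfp with the accession as filed and its product quenches rhodamine fluorescence; 0% = enzyme reaction without inhibitor and -100% = no enzyme wells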
#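 Sfp 15 nM + cpd, 15 min RT; start w/ rhodamine-CoA 5 uM, BHQ-2-YbbR 12.5 uM (final); 50 mM Hepes pH 7.6, 10 mM MgCl2, 0.01% NP-40, 0.01% BSA; read 525/598 nm at 0 and 30 min.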
# VDR inhibitor: Inhibitors of the vitamin D receptor (VDR): qHTS | Potency, µM, for inactives: max response, negative = inhibition, actives largely listed as inhibitors | Vitamin D3 receptor (Homo sapiens), P11473 | VDR-SRC2-3 peptide fluorescence polarization, 2 h | hit rate 0.93% among 400,000 | AID 504847, 2011
#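 Signal is fluorescence polarization, reporting how far test compounds block the interaction of VDR with the SRC2-3 coregulator peptide after a 2 h room-temperature incubation.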
# PLK1 PBD block: qHTS for Inhibitors of PLK1-PDB (polo-like kinase 1 - polo-box domain): Primary Screen | hit rate 2.8% among 360,000 | Potency, µM, without a hit: max response, negative = inhibition, usual class: inhibitors | Plk1 PBD binding of FITC phosphopeptide, fluorescence polarization | AID 720504, 2013; also: series mostly up to about 57 µM; nearly all actives have a fitted effect of over 65% in size
# Target sequence (P53350 whole entry, looked up, the tested form may be a part): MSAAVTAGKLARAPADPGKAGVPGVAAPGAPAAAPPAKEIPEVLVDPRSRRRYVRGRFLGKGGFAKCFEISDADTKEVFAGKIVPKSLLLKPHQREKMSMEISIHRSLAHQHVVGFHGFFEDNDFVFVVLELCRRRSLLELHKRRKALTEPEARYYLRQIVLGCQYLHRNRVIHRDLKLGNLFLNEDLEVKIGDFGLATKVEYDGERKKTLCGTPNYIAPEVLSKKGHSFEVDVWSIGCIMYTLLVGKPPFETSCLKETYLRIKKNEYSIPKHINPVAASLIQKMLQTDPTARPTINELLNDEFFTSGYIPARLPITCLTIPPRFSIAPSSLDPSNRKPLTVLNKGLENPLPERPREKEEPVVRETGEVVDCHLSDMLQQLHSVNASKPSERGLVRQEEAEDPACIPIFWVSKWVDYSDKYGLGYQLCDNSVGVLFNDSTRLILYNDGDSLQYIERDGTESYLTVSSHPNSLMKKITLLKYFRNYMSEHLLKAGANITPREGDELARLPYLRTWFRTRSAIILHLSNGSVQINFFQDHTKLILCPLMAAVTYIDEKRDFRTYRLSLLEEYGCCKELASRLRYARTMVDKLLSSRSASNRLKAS
# Tau fibril ThT: qHTS for Inhibitors of Tau Fibril Formation, Thioflavin T Binding. Microtubule-associated protein tau (Homo sapiens), P10636. recombinant tau K18 P301L, heparin-induced fibrillization, ThT fluorescence. Potency, µM (titrated, usually from 57.4 µM), without a hit: top-dose activity, negative = inhibition, usual class: inhibitors. hit rate 2.1% among 270,000; also: nearly all actives have a fitted effect of over 55% in size
#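 Aggregation was driven by heparin (20 uM final) acting on recombinant tau […] bearing P301L in 100 mM sodium acetate pH 7; fibrils were detected with Thioflavin T.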
# Tau fluor counter: Counterscreen qHTS for Inhibitors of Tau Fibril Formation, Fluorescence Polarization; tau K18 P301L Alexa594 fluorescence, heparin fibrillization; Potency, µM (top dose mostly 57.7 µM), inactives show at the highest dose activity change, negative = decrease; hit rate 0.93% among 280,000; also: nearly all actives have a fitted effect of over 55% in size
#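 Human tau K18 P301L (15 uM unlabeled, 0.24 uM Alexa 594-labeled) in 100 mM sodium acetate pH 7 with 20 uM heparin, 6 hr at 37 C. ThT 30 uM added, 1 hr ambient; Alexa 594 FP and total fluorescence read at 555/632 nm.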
# Tau FP inhib: qHTS for Inhibitors of Tau Fibril Formation, Fluorescence Polarization. AID 1468, 2008. Microtubule-associated protein tau (Homo sapiens), P10636. Potency, µM (top dose mostly 57.7 µM), for inactives: at the highest dose activity, negative = inhibition, usual class: inhibitors. hit rate 0.39% among 280,000. K18 P301L tau heparin fibrillization, Alexa594 FP, 6 h; also: nearly all actives have a fitted effect of over 55% in size
#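 Compound effects on tau fibrillization are measured by Alexa 594 fluorescence polarization (ex 555, em 632 nm). K18 P301L tau is used at 15 uM with 0.24 uM labeled tracer, and 20 uM heparin induces aggregation over 6 hr at 37 C.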
# Active calls of the source: *; u = inconclusive; x = no result shown; [ ] = remark or other dose. Calls follow the shape of the dose curve; as a rule, active = well fitted curve in the direction sought with a large enough effect; inconclusive = small, poorly fitted or top-dose-only effect, or another doubt; inactive = no such curve, though single readings can be large; an effect the other way counts as inactive or inconclusive. Unless noted, % is scaled to controls: 0 for no effect and ±100 for the full control effect; potency is read from the fitted curve at half-maximal effect.
SMILES,Sfp inh,VDR inhibitor,PLK1 PBD block,Tau fibril ThT,Tau fluor counter,Tau FP inhib
c1coc(-c2nc3cc4ccccc4cc3nc2-c2ccco2)c1,x,22µM*,x,x,x,x
COc1ccc(-n2c(N)c(C(=O)NCc3ccco3)c3nc4ccccc4nc32)cc1,25µM*,-21%,-2%,u,u,u
CC(C)c1ccc(S(=O)(=O)NCc2ccc3c(c2)CCN3C(=O)c2ccccc2)cc1,x,4%,x,-5%,-23%,2%
N#CC1=C(S)N(c2ccccc2)C(c2ccc(-c3ccc(Cl)c(Cl)c3)o2)NC1=O (stereo not drawn),35µM*,56µM*,u,16µM*,-21%,25µM*
COc1cc2c(cc1OC)CN(CCC(=O)c1ccc(Br)cc1)CC2,-8%,71µM*,4.7µM*,u,4%,12%
CCOC(=O)c1cc(C#N)c(SCC(=O)O)[nH]c1=O,50µM*,-15%,-12%,-4%,0%,-4%
Cc1ccc(Cl)cc1NC(=O)Cn1nnc2sc3c(c2c1=O)CCC(C(C)(C)C)C3 (stereo not drawn),x,5%,x,0%,-17%,u
Cc1ccc(NC(=S)NNC(=S)Nc2cccc(C(F)(F)F)c2)cc1,28µM*,28µM*,19µM*,x,14µM*[quencher],u
COc1ccccc1-c1cc(C(F)(F)F)nc(S(=O)(=O)CCCC(=O)N2CCCCC2C)n1 (stereo not drawn),4%,32µM*,u,3%,8%,2%
O=C(Cn1nnc(-c2ccccc2)n1)N/N=C/c1cccc([N+](=O)[O-])c1,-1%,7%,4%,-10%,-27%,4%
Cc1cc(C)c(Cn2c3ccccc3c3cnn(CC(=O)N4CCCCCC4)c(=O)c32)c(C)c1,x,2%,x,u,-2%,-5%
O=C(CCl)c1ccc2c(c1)CCN2C(=O)C1CC1,-17%,x,x,u,8%,4%
CCOc1cc(C2C(C(=O)OC)=C(C)NC3=C2C(=O)c2ccccc23)c(Br)cc1O (stereo not drawn),x,-9%,x,5µM*,14µM*[quencher],11%
CC(=O)Nc1cccc(/C(C)=N/Nc2ccc(S(=O)(=O)Nc3ccccc3C(=O)O)cc2[N+](=O)[O-])c1,x,u,24µM*,x,x,x
COc1ccc(-c2oc(NC(=O)CCl)c(C#N)c2-c2ccc(OC)cc2)cc1,-2%,-19%,-23%,25µM*,16µM*[quencher],-15%
CCCCN1C(=O)/C(=C2\SC(N3CCCCC3)=NC2=O)c2ccccc21,45µM*,-22%,24µM*,u,-23%,6%
CNC(=S)NCCCCc1cnc[nH]1,u,6%,x,x,x,x
COc1cc(CNCc2ccccn2)ccc1OCc1ccc(Cl)cc1,13%,2%,4%,-10%,-5%,1%
CC(=O)Nc1ccc(S(=O)(=O)NNC(=S)NCc2ccco2)cc1,45µM*,2%,-5%,x,x,x
Cc1ccccc1-c1cncnc1NCc1ccccc1,-17%,-16%,x,x,x,x
CC(=O)Nc1ccc(NC(=O)Nc2sc3nc4n(c(=O)c3c2C)CCC(C)CC4)cc1 (stereo not drawn),x,7%,x,u,u,-4%
Cc1ccc2nc(Cl)c3cc(C(=O)N(C)C4CCCCC4)sc3c2c1,x,-7%,x,-15%,-10%,-12%
CC(C)c1ccccc1NC(=O)CN(c1ccccc1)S(=O)(=O)N(C)C,x,9%,x,-1%,-9%,2%
CCS(=O)(=O)NCc1ccc2[nH]c3c(c2c1)CCCC3,-3%,x,x,-25%,u,3%
O=C(c1ccco1)N1CCN(C(=O)c2cc3c(s2)-c2ccccc2OC3)CC1,50µM*,-29%,-21%,u,-14%,u
SMILES,Sfp inh,VDR inhibitor,PLK1 PBD block,Tau fibril ThT,Tau fluor counter,Tau FP inhib
COc1ccc(C(=O)NC(=S)Nc2ccccc2[N+](=O)[O-])cc1OC,89µM*,5%,-11%,-10%,-11%,-8%
Cc1ccc2nc(NC(=O)c3cc(-c4ccco4)nc4ccccc34)sc2c1,-2%,-6%,-10%,u,-30%,-3%
NC(=S)NNc1ccc(Cl)c(Cl)c1,3.2µM*,u,u,x,-25%,u
O=[N+]([O-])c1cc(C(F)(F)F)cc([N+](=O)[O-])c1NCCNC(=S)Nc1cccc(F)c1,4%,-23%,-1%,u,8.9µM*[quencher],-7%
CCC1(C)N=C(c2ccc3c(c2)OCO3)CC(c2ccccc2O)N1 (stereo not drawn),2%,4%,27µM*,u,u,7%
Cc1ccc2[nH]c(=O)c(C(c3nnnn3CC3CCCO3)N3CCc4ccccc4C3)cc2c1 (stereo not drawn),22µM*,1%,-30%,32µM*,-24%,u
OC[C@@H](O)[C@H](O)C(/C=N/Nc1ccccc1)=N\Nc1ccccc1,u,-23%,-19%,28µM*,u,-13%
CC(C)(C)C(=O)Nc1nc(=S)ss1,22µM*,u,u,u,-11%,u
CC(=O)N1c2c(cc(Br)cc2S(=O)(=O)N2CCN(c3cccc(Cl)c3)CC2)CC1C (stereo not drawn),x,-10%,x,-2%,-23%,-8%
COCc1ccc2oc(C(=O)O)cc2c1,3%,-15%,3.4µM*,-9%,-4%,1%
COc1cc(OC)cc(N2CC(C)(C)C2=O)c1,14%,-24%,21µM*,0%,0%,-1%
FCCCOc1ccc(-c2nccc(-c3ccccn3)n2)cc1,-16%,1%,-11%,x,x,x
CN1C/C(=C/c2ccc(B(O)O)cc2)C(=O)/C(=C/c2ccc(B(O)O)cc2)C1,u,4.5µM*,x,x,x,x
CC(C)(C)NC(=O)CSc1nnc(-c2ccncc2)n1Cc1ccccc1,15%,-3%,-4%,-10%,-8%,-6%
Cc1ccc(-c2csc(NC(=O)c3ccccc3F)c2C(=O)O)cc1,14%,-22%,u,x,x,x
